Screens from PubChem BioAssay.
WT yeast gro inh – growth inhibition of WT strain, primary screen, mitochondrial fusion inhibitor project, WT and mutant strains, chemical genetic; hit rate 2.1% among 190,000; mitochondrial fusion phenotypic screen; inhibition, % at 10 µM; in the data active = inhibition above about 58%; tested in S. cerevisiae
KCC2 mod – KCC2 cotransporter modulators, thallium flux, primary screen, cell-based, HEK293 KCC2, FluoZin-2 fluorescence, MLSMR; B-score of Tl+ flux slope (higher = more flux/activation; lower = inhibition) at 10 µM; KCC2 cells, thallium flux FluoZin-2 fluorescence; hit rate 2.2% among 190,000;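 active = thallium flux slope and its plate-corrected score both differing from the plate sample mean at a set confidence after two filtering rounds, in either direction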;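 also: slope of fluorescence scaled to starting intensity during 10 to 20 s after thallium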
Target sequence (Q9H2X9 whole entry, looked up): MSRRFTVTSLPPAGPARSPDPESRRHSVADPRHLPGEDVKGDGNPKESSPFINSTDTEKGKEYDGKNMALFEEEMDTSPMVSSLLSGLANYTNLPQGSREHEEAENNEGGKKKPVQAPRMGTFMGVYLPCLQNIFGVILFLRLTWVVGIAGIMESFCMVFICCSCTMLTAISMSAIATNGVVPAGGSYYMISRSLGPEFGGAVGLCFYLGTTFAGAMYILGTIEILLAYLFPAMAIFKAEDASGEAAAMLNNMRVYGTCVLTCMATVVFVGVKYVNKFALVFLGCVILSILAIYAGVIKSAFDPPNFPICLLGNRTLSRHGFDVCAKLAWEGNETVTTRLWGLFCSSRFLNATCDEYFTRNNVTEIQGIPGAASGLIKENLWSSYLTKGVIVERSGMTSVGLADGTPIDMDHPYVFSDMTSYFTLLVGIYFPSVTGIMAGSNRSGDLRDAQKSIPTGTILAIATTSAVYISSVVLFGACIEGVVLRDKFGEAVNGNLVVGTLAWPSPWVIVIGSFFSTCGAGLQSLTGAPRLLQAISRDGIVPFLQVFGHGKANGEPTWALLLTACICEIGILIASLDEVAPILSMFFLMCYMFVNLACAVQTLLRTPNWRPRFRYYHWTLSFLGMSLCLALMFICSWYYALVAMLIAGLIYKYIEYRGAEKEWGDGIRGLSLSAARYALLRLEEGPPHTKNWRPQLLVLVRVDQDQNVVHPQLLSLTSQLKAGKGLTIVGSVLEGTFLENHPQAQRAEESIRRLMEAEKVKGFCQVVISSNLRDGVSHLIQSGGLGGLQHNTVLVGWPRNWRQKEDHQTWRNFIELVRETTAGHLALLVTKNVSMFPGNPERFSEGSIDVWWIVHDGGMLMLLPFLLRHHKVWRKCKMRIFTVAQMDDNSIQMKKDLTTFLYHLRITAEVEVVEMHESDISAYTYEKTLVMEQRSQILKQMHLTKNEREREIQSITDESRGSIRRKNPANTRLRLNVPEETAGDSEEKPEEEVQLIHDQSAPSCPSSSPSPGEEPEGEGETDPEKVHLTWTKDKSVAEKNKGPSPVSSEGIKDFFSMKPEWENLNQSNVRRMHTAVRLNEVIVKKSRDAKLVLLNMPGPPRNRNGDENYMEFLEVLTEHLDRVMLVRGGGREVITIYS
L major viab – Leishmania major promastigote growth inhibition, primary screen; AID 1063, 2008; hit rate 9% among 200,000; Leishmania major promastigotes, resazurin fluorescence viability; inhibition, % at 10 µM; in the data active = inhibition above about 50%;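 also: promastigotes grown with compound for 44 hours at 28 °C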
Calpain2 inh – inhibitors of pig calpain II, primary screen, biochemical, fluorogenic peptide substrate, 1536-well; AID 1236, 2008; hit rate 0.37% among 220,000; purified calpain II, 30 min; inhibition, % at 16 µM;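 active = inhibition above about 50%, limit read from the data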
ROMK mod – ROMK potassium channel modulators, primary screen, cell-based, thallium flux, MLSMR library; Tet-inducible ROMK, thallium flux fluorescence; actives lie on both sides; B-score at 10 µM; hit rate 2% among 130,000; ATP-sensitive inward rectifier potassium channel 1 (Homo sapiens), P48048; AID 1918, 2009;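 active = signal ratio slope over the read window, or its plate-corrected B-score, at least 3 SD from the plate mean, either direction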;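 also: B-score of the F/F0 ratio slope over 7 to 12 s after thallium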
KCC2 sec1 – KCC2 modulators in sodium-free buffer, confirmation, cell-based, HEK293 KCC2, thallium flux, secondary assay; shares compounds with KCC2 mod; normalised thallium flux (F/F0 slope) at 10 µM; hit rate 15% among 3,700; AID 1713, 2009; FluoZin2 fluorescence; hits give high values;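 active = thallium flux slope above the same plate's solvent-only control mean plus 3 SD; inconclusive = the two replicate wells disagree; inactive = no significant difference from solvent-only control wells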
KCC2 bumet counter – thallium flux persisting under bumetanide in KCC2 cells, confirmation, counter-screen for KCC2 modulator project, cell-based, HEK293 KCC2, FluoZin2, secondary assay 3; shares compounds with KCC2 mod; HEK293-KCC2 + bumetanide/ouabain; hits give high values; normalized thallium flux at 10 µM; hit rate 49% among 3,700; AID 1714, 2009;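 active = thallium entry rate above the same plate's blocked-transporter control wells by more than 3 SD; inconclusive = the two repeat wells disagree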;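 also: raw slope of fluorescence over initial fluorescence between 10 and 20 s after thallium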
KCC2 secondary2 – KCC2 modulators without ouabain present, confirmation, cell-based, HEK293 KCC2, thallium flux, FluoZin2, secondary assay 2; thallium flux FluoZin2 fluorescence; actives lie on both sides; F/F0 rise rate, 10–20 s post-thallium; shares compounds with KCC2 mod; AID 1715, 2009; hit rate 23% among 3,700; normalized thallium flux at 10 µM;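 active = thallium flux slope more than 3 SD above or below the plate's solvent-only control mean, mostly below; inconclusive = the two repeat wells disagreed; inactive = no significant shift from solvent-only controls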;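 also: raw slope with 0.1% DMSO as baseline and bumetanide as block control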
HEK counter1 – thallium flux modulation in parental HEK cells, confirmation, counter-screen for KCC2 modulator project, cell-based, counterscreen 1; shares compounds with KCC2 mod; HEK293 parental cells, thallium flux FluoZin2, ouabain; baseline-ratio fluorescence slope, 10–20 s after thallium; thallium flux rate (normalised fluorescence) at 10 µM; hit rate 46% among 3,700; AID 1716, 2009;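 active = thallium flux rate significantly above the same plate's solvent-only control wells, beyond their mean plus 3 SD; inconclusive = the two replicate wells gave conflicting results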
KCC2 retest ouab – KCC2 inhibitors and activators, ouabain retest, confirmation, HEK-KCC2 cells | hit rate 48% among 3,700 | raw Tl+ flux slope (below DMSO = inhibition, above = activation) at 10 µM | HEK293-KCC2, thallium flux FluoZin2 fluorescence; bidirectional: low = inhibitor, high = activator | shares compounds with KCC2 mod | AID 1717, 2009;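 active = thallium flux slope beyond 3 SD from same-plate DMSO control mean in most replicates, usually higher, sometimes lower; inconclusive = repeat tests gave conflicting results; inactive = no significant difference from controls in most replicates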;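 also: slope of initial-normalized fluorescence between seconds 10 and 20 after thallium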
HEK counter2 – native HEK Tl+ uptake effects, second counter-screen – HEK cells, counterscreen 2, counter-screen for KCC2 modulator project, confirmation | thallium flux slope at 10 µM | hit rate 33% among 3,700 | shares compounds with KCC2 mod | HEK293 parental, thallium flux FluoZin-2 fluorescence slope | AID 1718, 2009;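 active = thallium flux slope above the same plate's solvent-control mean plus 3 SD in both duplicate wells; inconclusive = duplicate wells that disagreed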;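 also: run without ouabain in cells lacking the KCC2 cotransporter; slope of fluorescence scaled to its starting value between 10 and 20 s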
An asterisk follows results filed as active; i = inactive; ? = inconclusive; / = not tested or not shown. Sampled rows, rich in hits. Any-hit rate of the full collection: about 12%.

SMILES	WT yeast gro inh	KCC2 mod	L major viab	Calpain2 inh	ROMK mod	KCC2 sec1	KCC2 bumet counter	KCC2 secondary2	HEK counter1	KCC2 retest ouab	HEK counter2
Cc1ccc(Cn2nnc3c(=O)[nH]c(C4CCN(S(=O)(=O)c5ccc(C)cc5)CC4)nc32)cc1	-4	/	-1	-269	1.1	0.0071	0.0049	0.031	0.008	0.019	0.011
O=C(N/N=C/c1cc(O)ccc1[N+](=O)[O-])c1ccc2c(c1)OCCO2	/	0.025	/	-17	/	/	/	/	/	/	/
N#Cc1ccc(COC(=O)c2ccccn2)cc1	-7	-0.61	-1	-8	-0.89	/	/	/	/	/	/
COC(=O)c1[nH]c2ccc(Cl)cc2c1NC(=O)Oc1ccccc1	67	0.46	-6	i	/	/	/	/	/	/	/
CCOC(=O)c1sc2ncnc(NCC(c3cccs3)N(C)C)c2c1C (centres undefined)	14	/	17	-86	/	0.041*	0.17*	0.046*	0.093*	0.086*	0.035*
COc1ccccc1NS(=O)(=O)c1cc(C(=O)NCc2ccco2)ccc1C	0	0.071	3	-12	-0.34	/	/	/	/	/	/
Cc1cc(-c2ccccc2)nc2cc(C(=O)NCCCn3ccnc3)nn12	1	-0.33	1	-128	/	/	/	/	/	/	/
CCC(C)NC(=O)CS(=O)Cc1nc(-c2ccccc2C)oc1C (centres undefined)	3	/	-3	5	/	/	/	/	/	/	/
CC(=O)N1CCC2(CC1)C/C(=N\NC(=S)Nc1ccc(C)cc1)c1cc(O)ccc1O2	6	-1.3	0	-141	0.47	/	/	/	/	/	/
Cc1ccc(Nc2nc3ccccc3c(=O)s2)cc1C	-2	17*	0	-13	-0.73	0.0072	0.031*	0.043*	0.026*	0.039*	0.028*
CSc1nnc(CNS(=O)(=O)c2ccc(Cl)cc2)n1C	-1	0.078	-8	-26	-0.094	/	/	/	/	/	/
COc1ccc(C2(CNC(=O)/C=C\c3ccco3)CCCC2)cc1OC	-12	/	4	-285	/	/	/	/	/	/	/
CCc1ccc(OCC(=O)Nc2ccc(-c3nc4ccccc4o3)c(O)c2)cc1	10	0.19	0	-138	/	/	/	/	/	/	/
Cc1ccc2cc(/C=N/NC(=O)c3ccccc3[N+](=O)[O-])c(Cl)nc2c1	12	-0.5	19	-3	-0.45	/	/	/	/	/	/
CCOc1ncccc1C(=O)N1CCN(S(=O)(=O)c2ccc(Br)cc2Cl)CC1	-10	1.4	-1	4	-0.044	/	/	/	/	/	/
CC(=O)c1cccc(N(C(=O)Cn2nnc3ccccc32)C(C(=O)NC2CCCCC2)c2cn(C)nc2C)c1 (centres undefined)	10	/	-1	-14	1.4	0.011	?	0.033	0.0075	0.021	?
O=C(NC1CCCC1)C(c1ccncc1)N(Cc1ccco1)C(=O)c1ccc(-c2ccccc2)[nH]1 (centres undefined)	-23	-3.3*	94*	-65	0.25	0.0071	?	0.024*	0.0074	?	0.011
O=C(CNC1CCCCCC1)Nc1ccccc1N1CCCCC1	-16	-0.07	11	-1	/	/	/	/	/	/	/
O=C(N/N=C/c1cccnc1)C(=O)N1CCCCCC1	/	0.23	/	-26	/	/	/	/	/	/	/
CCOC(=O)C1=C(N)OC2=C(C(=O)CCC2)C1c1sccc1C (centres undefined)	-5	-6.4*	5	21	-0.069	0.0059	0.0045	?	0.0062*	0.017	0.0088*
CC1C(=NO)C(C)C(c2ccccc2)NC1c1ccccc1 (centres undefined)	-3	/	2	-11	0.18	/	/	/	/	/	/
COc1ccc2c(c1)C(=NO)c1cc(OC)ccc1-2	-4	-0.016	-3	1	0.85	/	/	/	/	/	/
CC1Cc2ccccc2N1C(=O)CO/N=C/c1ccccc1OC(F)F (centres undefined)	2	-5.6*	-1	12	/	0.0062	?	0.023*	?	0.013*	0.01
N#C/C(=C(/O)COC(=O)c1ccccc1O)c1nc2ccccc2s1	0	-5.1*	-4	-18	-0.86	0.0063	0.0074	0.029	0.0065	0.016*	0.009
CCCCN1c2ccccc2N(CCCO)c2cc(C)nnc21	11	-0.28	27	6	0.14	/	/	/	/	/	/
SMILES	WT yeast gro inh	KCC2 mod	L major viab	Calpain2 inh	ROMK mod	KCC2 sec1	KCC2 bumet counter	KCC2 secondary2	HEK counter1	KCC2 retest ouab	HEK counter2
CC(C)n1c(=S)[nH]c2cc(Cl)ccc21	/	28*	/	-19	1.2	0.016*	0.09*	0.04	0.03*	0.039*	0.015*
S=c1nccc(-c2ccc3c(c2)CCO3)[nH]1	/	4.6*	/	-5	0.21	0.019	0.011*	0.033	0.013*	0.021*	0.016*
CCOc1cc(S(=O)(=O)NCc2ccccc2)ccc1F	10	/	20	-43	-1.1	?	0.0053	0.024*	0.0075	?	0.011
CCOc1ccc(N2CC(C(=O)Nc3c(C)n(C)n(-c4ccccc4)c3=O)CC2=O)cc1 (centres undefined)	4	-5*	-5	-6	0.094	0.0087	0.007	0.028	0.0066	0.021	0.0089
O=S(=O)(NCCSc1ccccc1)c1ccc2c(c1)OCCO2	-15	/	-6	11	-0.093	?	0.0046	0.032	0.0063	?	0.011
CCn1c(SCC(=O)N(Cc2ccccc2)C2CCS(=O)(=O)C2)nc2ccccc2c1=O (centres undefined)	-3	/	39	26	/	0.0075	0.012*	0.03	0.011*	?	0.013*
CCCCN(CC)S(=O)(=O)c1ccc2c(c1)n(C)c(=O)c(=O)n2C	/	0.73	/	-44	-0.48	/	/	/	/	/	/
CCN(CC)c1c([N+](=O)[O-])c(=O)n(CC)c2ccccc12	/	-4.6*	/	-5	/	0.0059	0.0031*	0.029	0.0045*	0.017*	0.0076*
Cc1ccc(-n2nnnc2SCC(=O)N2CCc3ccccc3C2)cc1	57	-3.6*	-3	39	0.59	0.0075	0.0059	0.028	0.0071	0.021*	0.011
